The source of these data is PubChem BioAssay (NCATS).

The nature of assay [1]: Viability qHTS for spleen associated tyrosine kinase inhibitor (SYKi) naive MV4-11 cells (AID 1963823). Note: nearly all actives have a fitted effect of over 40% in size. The method, boiled down:
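CellTiter-Glo luminescence, 10 min room-temperature incubation, gave viability. Cells: naive MV4-11 (500/well), treated 72 hr at 37 C, 5% CO2.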

Assay [2] in a line: Viability qHTS for spleen associated tyrosine kinase inhibitor (SYKi) drug resistant MV4-11 cells (AID 1963824). Note: nearly all actives have a fitted effect of over 35% in size. The method, boiled down:
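SYK-inhibitor-resistant MV4-11 AML cells were seeded at 500 per well onto compound and cultured 72 hours (37 °C, 5% CO2). CellTiter-Glo was then added, and after 10 min at room temperature, luminescence gave viability.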
On the technique in general: Quantitative high-throughput screening tests each substance at several concentrations.

The nature of assay [3]: Quantitative highthroughput screen to assess conditional lethalithy of NOMO1 cells grown in RPMI1640 with dialyzed fetal bovine serum (RPMI+ds) (AID 1963877).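 For Viability: series mostly up to about 46 µM; 100% = DMSO control wells and 0% = empty wells.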 Note: nearly all actives have a fitted effect of over 30% in size. The method, boiled down:
(§1)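 Each medium arm—HPLM with 10% dialyzed FBS, or RPMI1640 with 5 mM glucose and 10% untreated or dialyzed FBS—was screened against an 11-point, 3-fold compound titration for 48 h at 37 °C, with CellTiter-Glo luminescence as endpoint.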

Assay [4] is described as follows: Quantitative highthroughput screen to assess conditional lethalithy of NOMO1 cells grown in Human Plasma-Like Medium with dialyzed fetal bovine serum (HPLM+ds) (AID 1963878).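 For Viability: 100% = DMSO wells and 0% = empty wells on each plate.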 Note: nearly all actives have a fitted effect of over 35% in size. The method, boiled down:
as §1

Assay [5] in a line: Quantitative highthroughput screen to assess conditional lethalithy of P12 Ichikawa cells grown in Human Plasma-Like Medium with dialyzed fetal bovine serum (HPLM+ds) (AID 1963879). For Viability: series mostly up to about 46 µM. Note: nearly all actives have a fitted effect of over 35% in size. Conditions: Potency: viability. The method, boiled down: as §1
The nature of assay [6]: Quantitative highthroughput screen to assess conditional lethalithy of P12 Ichikawa cells grown in RPMI1640 with dialyzed fetal bovine serum (RPMI+ds) (AID 1963880).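 For Viability: 100% = DMSO wells and 0% = empty wells on each plate.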 Note: nearly all actives have a fitted effect of over 35% in size. Particulars: Potency: P12-Ichikawa viability. Summed up: as §1
Assay [7] is described as follows: Quantitative highthroughput screen to assess conditional lethalithy of P12 Ichikawa cells grown in RPMI1640 with untreated serum (RPMI+s) (AID 1963881).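 For Viability: series mostly up to about 46 µM; 100% = DMSO wells and 0% = empty wells without cells.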 Note: nearly all actives have a fitted effect of over 35% in size. Conditions: Potency: viability. The method, boiled down:
as §1

Assay [8] is described as follows: Quantitative highthroughput screen to assess conditional lethalithy of SEM cells grown in Human Plasma-Like Medium with dialyzed fetal bovine serum (HPLM+ds) (AID 1963882). For Viability: series mostly up to about 46 µM. Note: nearly all actives have a fitted effect of over 35% in size. Summed up: as §1
The nature of assay [9]: Quantitative highthroughput screen to assess conditional lethalithy of SEM cells grown in RPMI1640 with unreated serum (RPMI+s) (AID 1963883).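 For Viability: 100% = DMSO wells and 0% = empty wells without cells.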 Note: nearly all actives have a fitted effect of over 35% in size. Summed up:
as §1

Assay [10] in a line: Cellular viability qHTS for adrenocortical cancer (ACC) cell line SW-13 (AID 1963989).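 For activity (max response): cells grown in serum-free medium with ITS supplement; % is set by controls: 0 for no effect and ±100 for the full control effect.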 Note: nearly all actives have a fitted effect of over 65% in size. Particulars: SW-13 ACC cells viability, CellTiter-Glo, 48 h; activity (max response): stronger effect = lower value. Summed up: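 IC50 and maximal-response values come from four-parameter logistic fits of titration data. SW-13 cells in serum-free medium received compounds (up to 46 uM final) for 48 h before CellTiter-Glo luminescence.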

A short description of assay [11]: Cellular viability qHTS for adrenocortical cancer (ACC) cell line NCI-H295R (AID 1963990). Note: nearly all actives have a fitted effect of over 60% in size. Summed up:
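Adrenocortical carcinoma cells, suspended at 300 000 cells/mL in serum-free DMEM plus ITS, rested overnight before pin transfer of compound. After two days' incubation, ATP-dependent luminescence was recorded and curve-fitted.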

Assay [12] is described as follows: Quantitative highthroughput screen to assess conditional lethalithy of SEM cells grown in RPMI1640 with dialyzed fetal bovine serum (RPMI+ds) (AID 1963884). Note: nearly all actives have a fitted effect of over 35% in size. Summed up:
as §1

“And” between values parts separate entries of the source, which are not always exact repeats. Equal entries are not always repeated. Records with an inconclusive call do not appear. Unmarked numbers belong to inactive results. The source made the active and inactive calls. Calls come from the whole dose curve; as a rule, active = well fitted curve in the direction sought with a large enough effect; inconclusive = small, poorly fitted or top-dose-only effect, or another doubt; inactive = no such curve, though single readings can be large; an effect the other way counts as inactive or inconclusive.
Potency is the fitted concentration of half-maximal effect.

As for `Cc1cn(CCN2CCN(c3ccccc3-c3cc(C#N)cc(C(=O)NCCCN4CCCC4)c3)CC2)c2ccccc12`, the Potency was 3.72 µM (active) in assay [1]; 3.66 µM (active) and 3.32 µM (active) in [2]; 10.5 µM (active) in [3]; 8.31 µM (active) in assay [4]; 8.31 µM (active) in assay [5]; 7.41 µM (active) in [6]. In addition, the Potency is 8.31 µM (active) in assay [7]; 6.6 µM (active) in assay [8]; 13.2 µM (active) in [9]; 22.4 µM (active) in assay [10]; 5.62 µM (active) in assay [11].
Turning to `N#CC1(c2ccc(NC(=O)c3cccnc3NCc3ccncc3)cc2)CCCC1`, the Potency in assay [1] was 2.31 µM (active); in assay [2], 5.17 µM (active); in [12], 1.66 µM (active). Moreover, the Potency result in assay [3], in assay [4], in assay [6], in assay [7], in assay [9] and in assay [11] was “inactive” throughout. For the same molecule, the activity (max response) in [10] is -5.11%.
As to `CN(C)CCCN=c1c2ccccc2n(C)c2[nH]c(=O)n(C)c(=O)c12`, the Potency in assay [1] is 5.9 µM (active); in assay [2], 8.33 µM (active); in assay [3] it was 20.9 µM (active); in assay [5], 26.4 µM (active); in assay [6], 18.7 µM (active); in [7] it was 18.7 µM (active). Further, the Potency in assay [8] is 11.8 µM (active); in assay [9], 10.5 µM (active); in [12], 9.35 µM (active); in assay [10], 25.1 µM (active); in assay [11], 28.2 µM (active).
Consider `CC1(C)CC(=O)c2c(C(F)(F)F)nn(-c3ccc(C(N)=O)c(NC4CCC(O)CC4)c3)c2C1` (stereo not given), for which the Potency in assay [1] is 0.0209 µM (active); in assay [2] it was 0.0332 µM (active); in assay [3], 0.187 µM (active); in assay [4], 0.235 µM (active); in assay [5] it was 0.235 µM (active); in assay [6] it was 0.148 µM (active). The Potency was 0.148 µM (active) in [7]; 0.148 µM (active) in [8]; 0.148 µM (active) in assay [9]; 0.148 µM (active) in assay [12]; 0.224 µM (active) in assay [10]; 0.447 µM (active) in [11].
For the molecule `CC[C@@]1(O)C[C@H](O[C@H]2C[C@H](N(C)C)[C@H](O[C@H]3C[C@H](O)[C@H](O[C@H]4CCC(=O)[C@H](C)O4)[C@H](C)O3)[C@H](C)O2)c2c(cc3c(c2O)C(=O)c2c(O)cccc2C3=O)[C@@H]1C(=O)OC`, the Potency in assay [1] is 1.66 µM (active); in [2], 1.32 µM (active); in assay [4], 1.18 µM (active); in [6], 16.6 µM (active); in assay [10] it was 10 µM (active); in [11], 22.4 µM (active). In addition, the Potency entry in assay [5] was “inactive”.
Consider `COc1cc2ncnc(Nc3cccc(Cl)c3)c2cc1OC`, for which the Potency is 4.61 µM (active) and 5.17 µM (active) in assay [1]; 4.17 µM (active) and 6.51 µM (active) in [2]; 4.69 µM (active) in assay [4]; 4.69 µM (active) in assay [5]; 0.332 µM (active) in assay [8]; 0.166 µM (active) in [9]. Moreover, the figures for the Potency in assay [12] and in [10] were 0.372 µM (active) and 5.62 µM (active), respectively.
Turning to `CC(C)C[C@H](NC(=O)CNC(=O)c1cc(Cl)ccc1Cl)B(O)O`, the Potency in assay [1] was 0.0934 µM (active); in [2] it was 0.0934 µM (active); in assay [3], 0.418 µM (active); in assay [10], 2 µM (active); in assay [11], 0.398 µM (active).
Consider `Cn1c(Nc2ccc(C(F)(F)F)cc2)nc2cc(Oc3ccnc(-c4ncc(C(F)(F)F)[nH]4)c3)ccc21`, for which the Potency was 2.91 µM (active) in [1]; 1.3 µM (active) in [2]; 23.5 µM (active) in assay [3]; 18.7 µM (active) in assay [6]; 14.8 µM (active) in [7]; 4.69 µM (active) in assay [9]. Also, the activity (max response) in [10] was -8.43%. The Potency entry in [11] is “inactive”.
Consider `Nc1nc(=S)c2[nH]cnc2[nH]1`, for which the Potency in assay [1] was 0.934 µM (active); in assay [2], 1.05 µM (active); in assay [3], 7.43 µM (active); in [6], 14.8 µM (active); in assay [10], 3.26 µM (active) and 2.82 µM (active); in [11] it was 731 nM (active) and 1.12 µM (active).
In the case of `CCCCCCNC(=O)n1cc(F)c(=O)[nH]c1=O`, the Potency in assay [1] was 1.05 µM (active); in [2] it was 0.934 µM (active); in [3], 9.35 µM (active); in [9], 16.6 µM (active). The Potency result in [8] and in [11] was “inactive” in each case. Further, the activity (max response) in assay [10] is 8.7% and -4.78%.
